A selection: hits, their analogues and other compounds. The true share with any hit is near 3.7%.
AF4-AF9 inh: inhibitors of AF4 peptide binding to AF9, primary screen, biochemical, AlphaScreen, biotin-AF4 peptide, FLAG-AF9, single point | AID 651704, 2012 | Protein AF-9 (Homo sapiens), P42568 | 350,000 tested, 0.47% active | inhibition, % at 10 µM;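 active means every replicate reaching a set inhibition limit, whatever the replicate mean, cut at about 25% in these data; inconclusive means mean inhibition reaches that limit but some replicates miss it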;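 further: 0% = plate neutral control median and 100% = total signal loss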
Target sequence (P42568 whole entry, looked up): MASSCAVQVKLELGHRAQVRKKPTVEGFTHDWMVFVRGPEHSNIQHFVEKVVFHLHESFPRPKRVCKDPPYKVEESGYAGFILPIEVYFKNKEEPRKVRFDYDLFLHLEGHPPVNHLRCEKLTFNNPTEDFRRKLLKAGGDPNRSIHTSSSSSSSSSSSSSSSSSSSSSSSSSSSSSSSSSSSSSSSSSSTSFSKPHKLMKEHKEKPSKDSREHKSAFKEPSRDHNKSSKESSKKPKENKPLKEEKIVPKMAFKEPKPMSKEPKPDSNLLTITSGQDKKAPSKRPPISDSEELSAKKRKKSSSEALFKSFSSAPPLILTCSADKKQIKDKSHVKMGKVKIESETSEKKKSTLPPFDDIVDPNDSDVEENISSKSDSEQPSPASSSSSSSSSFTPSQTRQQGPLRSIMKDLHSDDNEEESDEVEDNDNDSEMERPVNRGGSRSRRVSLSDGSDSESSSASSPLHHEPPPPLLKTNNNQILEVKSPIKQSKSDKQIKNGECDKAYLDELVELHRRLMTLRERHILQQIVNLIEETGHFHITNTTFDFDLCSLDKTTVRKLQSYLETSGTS
rRNA inh HTS: reduced GFP signal of wild-type E. coli, primary screen, bacterial rRNA inhibitor project, GFP/RFP fluorescence, OD600, single point; E. coli WT GFP vs humanized-ribosome RFP mutants, 24 h; hits give low values; DMSO median 0, no signal -100; GFP signal change (wild-type ribosome), % (test concentration not listed); 350,000 tested, 1.6% active;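 active means significant combined selectivity score with lowered wild-type GFP, culture density cut under 30%, mutant RFP and density less affected; inactive means any of these conditions unmet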
Wnt act: Wnt/beta-catenin pathway activators, primary screen, cell-based, plate reader, single point. Wnt/beta-catenin reporter cell assay, activator. activation, % at 9.35 µM. 300,000 tested, 1.2% active; in the data active means activation above about 30%, passing the limit was not always enough; inconclusive means no clear call, values can overlap the other calls;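 further: 0% = neutral control wells and 100% = positive control wells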
esBAF inh: Bmi1 luciferase reporter increase in mESCs, primary screen, esBAF inhibitor project, mouse ES cells, Bmi1 luciferase knock-in, single point; 350,000 tested, 2% active; 24 h; 100% = twice the neutral-well signal; reporter increase, % at 12.5 µM; in the data active means activation above about 40%; inconclusive means no clear call, values can overlap the other calls;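 further: 0% = median of the plate's neutral control wells and 100% = double that signal; a rise in the Bmi1 reporter signal indicates esBAF inhibition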
MITF TRPM1 HTS: activators of MITF-driven TRPM1 promoter reporter, primary screen, cell-based, SK-MEL-5, luciferase, single point | SK-MEL-5 TRPM1-promoter luciferase, 24 h; % of positive control, neutral wells = 0 | 300,000 tested, 0.75% active | activation, % at 12.5 µM;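 active means mean activation of at least 80% with every replicate also reaching 80%; inconclusive means mean reaches 80% but some replicate falls short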;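 further: 0% = neutral control wells and 100% = parthenolide positive control wells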
* = called active by the depositor; ? = inconclusive; · = no result shown; ! = a repeat was not active.

SMILES | AF4-AF9 inh | rRNA inh HTS | Wnt act | esBAF inh | MITF TRPM1 HTS
COc1ccc(CN(C)C[C@H]2Oc3c(NC(=O)c4cc(C)nn4C)cccc3C(=O)N([C@@H](C)CO)C[C@@H]2C)cc1 | -1.0 | -2.9 | · | -1.0 | ·
N#CC(C#N)=C1SC(=Nc2ccccc2)C(=Nc2ccccc2)N1c1ccccc1 | 4.0 | 1.2 | 56.0* | · | 3.3
N=c1c2c(n(Cc3cccc(Cl)c3)c3c1CCC3)CCCC2 | 0.1 | -51.8* | -4.9 | · | -49.8
CC(Nc1ncnc2sccc12)c1ccccc1 (stereo not drawn) | -2.3 | -14.5 | -3.7 | -16.3 | -22.4
Cc1cc(C)cc(C(=O)O/N=C(\N)c2ccc(Br)cc2)c1 | · | · | · | 10.0 | 20.8
CCCOC(=O)c1cccc(NC(=O)COc2ccc([N+](=O)[O-])cc2)c1 | 2.1 | -21.4* | -1.3 | · | -4.7
O=C(Cc1cccc(NC(=O)C2CCN(C(=O)C3CCCC3)CC2)c1)Nc1cccc(C(=O)N2CCCC2)c1 | -5.9 | -20.9* | 2.7 | 2.4 | -21.4
CN(C(=O)CCc1nnc(-c2ccc(-c3ccccc3)cc2)o1)C1CCOCC1 | -9.2 | 10.2 | 6.7 | -7.8 | 4.1
Cc1cccc(N2C(=O)C(O)=C(C(=O)c3cccs3)C2c2ccc(C(C)C)cc2)n1 (stereo not drawn) | 0.5 | -23.4* | 10.0 | · | 9.3
CCOC(=O)c1ccc(NS(=O)(=O)N2CCCCCC2)cc1 | · | · | -2.2 | 47.3* | 19.4
COc1ccc(-c2cc(=O)c3ccccc3o2)cc1 | -1.6 | · | -2.0 | 62.8* | 70.2
Cn1cnc2cc(NC(=O)c3ccc(Cl)cc3)ccc21 | -4.1 | -4.9 | 19.3 | 54.4* | 55.2
C[C@@H]1CN([C@@H](C)CO)C(=O)c2cc(NS(=O)(=O)c3ccc(F)cc3)ccc2O[C@@H](C)CCCCO[C@H]1CN(C)C(=O)Nc1cccc2ccccc12 | 0.6 | 3.7 | · | -1.5 | ·
c1cc(-c2nnc3sc(C4CCCCC4)nn23)ccn1 | · | · | · | -13.9 | ·
O=[N+]([O-])c1cccnc1N1CCCCC1 | · | · | · | 0.3 | 5.8
O=C(NCC(=O)N1CCC(Cc2ccccc2)CC1)c1ccccc1F | -2.2 | -34.3 | 44.6* | 53.2* | ·
Cn1c2ccccc2c(=O)c2cc(C#Cc3ccccn3)ccc21 | -0.3 | 5.5 | 21.4 | 1.6 | 102.4*
O=C(Nc1ccc(Cl)cc1)N1C[C@H]2[C@@H](c3ccccc31)[C@H](CO)N2C(=O)c1ccccn1 | -1.2 | -19.2* | · | 16.2 | ·
CCNC(=O)[C@H]1[C@H](CO)[C@H]2Cn3c(cccc3=O)[C@@H]1N2Cc1cccc(Cl)c1 | -2.9 | 2.1 | · | · | ·
COc1ccc(C(=O)N(CC2CCCO2)C(C(=O)NC2CCCC2)c2ccc(C)cc2)cc1OC (stereo not drawn) | · | · | 0.7 | · | ·
Cc1cc(C(=O)Nc2sc3c(c2C#N)CCCCC3)cs1 | 8.0 | -19.0 | 22.0 | · | 22.5
Cc1noc(C)c1S(=O)(=O)N(C)C[C@H]1Oc2ccc(NS(=O)(=O)c3ccc(Cl)cc3)cc2CC(=O)N([C@H](C)CO)C[C@H]1C | 2.1 | -2.3 | · | -0.1 | ·
CCOC(=O)c1ccc(N)cc1 | -0.6 | · | 0.4 | 4.2 | 15.2
CCOC(=O)c1sc(=NC(=O)c2ccc(F)cc2)n(C)c1C | -5.7 | 4.6 | ? | 27.0 | 57.8
O=C(COc1ccccc1Br)NC1CCCC1 | · | · | · | · | -5.5
SMILES | AF4-AF9 inh | rRNA inh HTS | Wnt act | esBAF inh | MITF TRPM1 HTS
C(=N\Nc1nc2ccccc2[nH]1)/c1ccccn1 | 14.1 | 12.1 | 20.8 | · | -81.9
N=C(c1ccc([N+](=O)[O-])cc1)N1CCCCCC1 | 0.7 | 15.5 | -0.9 | · | -0.5
COc1ccc2cc(N3CCCC3=O)ccc2c1 | -0.3 | 1.7 | 3.7 | 48.2* | 42.1
COc1ccc(-n2c(C)cc(C(=O)NC3CCCCC3)c2C)cc1 | 9.7 | -23.4* | 17.8 | 53.7* | 43.4
COc1cccc(NC(=O)CC(C)=O)c1 | -3.0 | 16.0 | -0.5 | -0.1 | 3.0
Cc1c(C(=O)NN)nn(-c2ccc(Cl)cc2)c(=O)c1C#N | 0.4 | -15.9* | -13.3 | · | -43.7
Nc1nc(N)nc(-c2ccc([N+](=O)[O-])o2)n1 | -3.4 | -5.3* | -5.1 | -9.2 | -10.0
Cc1ccc(C)c(NC(=O)c2ccc3ccccc3n2)c1 | · | · | 26.8 | 5.7 | 27.1
Cc1ccc(S(=O)(=O)NCC(=O)N/N=C/c2ccc(Cl)cc2Cl)cc1 | 7.1 | -34.7 | -1.9 | · | 9.1
O=C(Nc1ccc2c(c1)oc1ccccc12)C1CC1 | · | · | 0.0 | 58.8* | ·
O=C(NCCCCc1ccccc1)c1cccc(NC(=O)C2CCCCC2)c1 | -1.3 | -30.4* | -3.3 | 5.5 | 5.2
COc1ccc(NC(=O)C2CCCN(C(=O)c3ccc(Cl)cc3)C2)cc1Cl (stereo not drawn) | 0.8 | -8.4 | 2.4 | 28.8 | 23.2
COc1ccc(Cc2c(-c3cccc(Br)c3)nc3ccc(Cl)cn23)c(C)c1 | 1.3 | -4.9 | 13.9 | 57.7* | ·
O=C(O)c1ccc(NS(=O)(=O)c2cccc(C(=O)Nc3ccc(Br)cc3)c2)cc1 | -0.3 | -27.2* | 0.0 | -4.1 | -6.1
C(=C\n1nnc2ccccc21)/c1ccccn1 | 5.2 | -5.9 | 33.9* | -13.4 | 41.7
O=C(NCC[C@H]1CC[C@H](NS(=O)(=O)c2ccc(Cl)cc2)[C@@H](CO)O1)Nc1ccc(F)cc1 | 26.7* | -5.0 | · | · | ·
CCN(c1ccc(OCC(=O)OCC(=O)c2c(N)n(C)c(=O)n(C)c2=O)cc1)S(=O)(=O)c1ccccc1 | -1.1 | -15.0* | 7.9 | -4.1 | -4.0
O=C(Cc1ccncc1)NCC[C@@H]1CC[C@H](NC(=O)C2CCC2)[C@H](CO)O1 | -1.9 | -0.8 | · | 3.6 | ·
O=C(c1ccco1)N1CCN(c2ccc(Cl)cc2)CC1 | · | · | 22.3 | 48.2* | 92.8*
COc1cc(C(=O)Nc2ccc3c(c2)ncn3C(C)(C)C)cc(OC)c1OC | -10.8 | -1.2 | 23.3 | 3.2 | ·
O=C(Nc1ccc(OC(F)(F)F)cc1)c1n[nH]c(Cn2cncn2)n1 | · | · | 81.1* | 6.7 | ·
COc1ccc2nc(NC(=O)c3ccccc3[N+](=O)[O-])sc2c1 | 1.3 | -33.9 | 7.8 | 49.7* | 16.4
CCC(c1ccccc1)c1nc(-c2cccnc2)no1 (stereo not drawn) | 0.3 | 2.4 | 2.8 | 7.4 | -5.0
O=C(Nc1ccc(Cl)c(Cl)c1)N1CC=CCC1 | · | · | · | 100.5* | 75.9
Cc1ccc(C2OCC3(CO2)COC(c2ccc(C)cc2)OC3)cc1 (stereo not drawn) | 4.4 | 8.0 | -1.0 | · | 0.2
COC(=O)c1ccccc1N=C(SC)N(C)C | · | · | · | -2.1 | -0.2
CCOC(=O)Nc1ccc2c(c1)C(=NO)c1ccccc1-2 | 9.3 | -68.2 | 54.7* | · | 41.1
COc1ccc(N2CCN(C(=O)c3ccccc3)CC2)c([N+](=O)[O-])c1 | 6.9 | -22.6* | -1.5 | -1.6 | 1.8
CCCCNC(=O)C1(C)CCCCN1C(=O)c1cccs1 (stereo not drawn) | -2.9 | 0.5 | 39.2* | 0.8 | ·
